Sampled rows, rich in hits. Any-hit rate of the full collection: about 3.3%.
ERb SRC1 inh = ER-beta (human) coactivator binding inhibition | Q92731 | TR-FRET ER-beta LBD / SRC1-Cy5 peptide binding; receptor agonist-loaded with 1 µM estradiol | inhibition, % at 25.6 µM | hit rate 1.3% among 86,000 | AID 633;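 active means compounds whose percent inhibition of the receptor-coactivator binding signal exceeds about 50% in the single-dose screen, limit read from the data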;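 further: 0% = receptor plus peptide wells without compound and 100% = peptide-only wells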
ERa coact inh = blocks coactivator binding to human estrogen receptor alpha; P03372; TR-FRET ER-alpha LBD / SRC-1 peptide, estradiol-bound; inhibition, % at 25.6 µM; hit rate 1.7% among 86,000; AID 629; in the data active means inhibition above about 50%;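 further: 0% = receptor plus peptide control and 100% = peptide only without receptor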
Smad3 inh = blocks human Smad3 binding to FoxH1 peptide | AID 630 | inhibition, % at 25 µM | P84022 | TR-FRET Smad3/Dy647-FoxH1 peptide binding, europium anti-His | hit rate 0.29% among 88,000;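 active means compounds that reduce the energy-transfer binding signal between the protein and its labelled peptide by more than half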;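 further: 0% = Smad3 plus labelled peptide maximal FRET and 100% = peptide-only background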
ERa coact pot = enhances coactivator binding to human estrogen receptor alpha. P03372. TR-FRET ERalpha-LBD/SRC-Cy5 coactivator binding, 2 h; 100 = basal binding, no effect. coactivator binding (% of control), % at 25.6 µM. hit rate 1.3% among 86,000. AID 639; in the data active means activity above about 200%;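 further: binding measured in presence of low estradiol as agonist stimulus; 0% = peptide alone without receptor and 100% = receptor with peptide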
FAK inh = inhibitors of human focal adhesion kinase | Q05397 | biochemical FAK kinase activity assay | inhibition, %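 (tested at 7 µM)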 | hit rate 0.84% among 97,000; in the data active means inhibition above about 19%;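 further: 0% = DMSO and 100% = reference compound high control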
Target sequence (Q05397 whole entry, looked up): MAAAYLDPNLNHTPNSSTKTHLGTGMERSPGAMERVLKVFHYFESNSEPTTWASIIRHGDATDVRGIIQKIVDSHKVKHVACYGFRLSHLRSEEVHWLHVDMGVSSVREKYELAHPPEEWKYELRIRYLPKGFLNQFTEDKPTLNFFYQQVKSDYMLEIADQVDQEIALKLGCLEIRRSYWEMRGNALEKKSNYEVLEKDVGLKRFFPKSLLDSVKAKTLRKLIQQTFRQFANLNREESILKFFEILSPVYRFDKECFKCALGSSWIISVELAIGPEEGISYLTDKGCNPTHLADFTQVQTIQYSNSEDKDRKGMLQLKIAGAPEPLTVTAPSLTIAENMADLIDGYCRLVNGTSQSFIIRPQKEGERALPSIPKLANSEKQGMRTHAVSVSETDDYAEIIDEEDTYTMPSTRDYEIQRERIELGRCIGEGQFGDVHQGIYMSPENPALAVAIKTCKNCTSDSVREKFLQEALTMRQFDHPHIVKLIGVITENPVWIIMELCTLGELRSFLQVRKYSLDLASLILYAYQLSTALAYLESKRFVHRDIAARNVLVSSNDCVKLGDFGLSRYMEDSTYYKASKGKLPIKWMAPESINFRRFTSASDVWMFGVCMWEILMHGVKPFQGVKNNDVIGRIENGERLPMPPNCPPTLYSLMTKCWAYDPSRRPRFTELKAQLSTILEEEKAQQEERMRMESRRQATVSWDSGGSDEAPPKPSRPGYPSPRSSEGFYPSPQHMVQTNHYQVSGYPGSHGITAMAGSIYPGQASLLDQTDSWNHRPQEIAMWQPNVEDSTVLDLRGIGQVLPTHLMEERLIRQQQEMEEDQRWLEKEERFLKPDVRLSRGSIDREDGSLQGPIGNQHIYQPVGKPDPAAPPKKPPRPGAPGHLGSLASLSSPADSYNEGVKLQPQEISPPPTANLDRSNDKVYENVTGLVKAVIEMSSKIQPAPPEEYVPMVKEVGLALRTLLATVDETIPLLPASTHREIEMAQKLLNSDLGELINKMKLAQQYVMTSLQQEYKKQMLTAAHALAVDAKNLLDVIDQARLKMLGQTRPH
* hit, by the source's call; / = no result given; [ ] = remark or other dose.

SMILES | ERb SRC1 inh | ERa coact inh | Smad3 inh | ERa coact pot | FAK inh
O=C(O)CCCN1CCCCC1 | / | / | -6 | / | /
O/N=C/c1cc(Br)ccc1OCc1ccccc1F | / | / | / | / | 20*
CCOC(=O)C1C(c2cccs2)NC(=O)NC1(O)C(F)(F)F (stereo not given) | -1 | -2 | 7 | 527*[fluorescence artefact?] | -2
N[C@@]1(C(=O)O)CCC[C@@H]1C(=O)O | / | / | 7 | / | /
CCn1c2ccccc2c2cc(C3N=C(N)Nc4nc5ccccc5n43)ccc21 (stereo not given) | 34 | 27 | 5 | 277*[fluorescence artefact?] | -1
O=C1C(O)CC2c3ccccc3CC3(CCCC3)N12 (stereo not given) | -7 | -8 | 3 | 235* | 1
COC(=O)c1ccc2c(=O)n(CC3CCCO3)c(SCC(=O)Nc3ccccc3Cl)nc2c1 (stereo not given) | 15 | 57* | -3 | 81 | 0
CC1=CC(C)(C)Nc2ccc(C)cc21 | -2 | 3 | 73* | 121 | -3
CCOC(=O)c1c(C)[nH]c(C=Nc2ccccc2)c1O | 17 | 2 | -1 | 142 | -8
Cc1ccc(-c2csc3ncnc(OCC(=O)NC(=O)NCc4ccco4)c23)cc1 | 38 | 56*[fluorescence artefact?] | 10 | 68 | /
CN(C)C(=O)Cn1c(SCC(=O)N2CCCc3ccccc32)nc2ccccc21 | -14 | 21 | -8 | 829*[fluorescence artefact?] | 9
CCOC(=O)Cc1ccc(NS(=O)(=O)c2ccc(SC)cc2)cc1 | 18 | 54* | 3 | 52 | -1
O=C(Cn1cnc2c(nnn2-c2ccc(F)cc2)c1=O)NCC1CCCO1 (stereo not given) | 9 | 6 | -1 | 95 | 0
Cc1nccn1-c1ncnc2sc3c(c12)CCCC3 | 63* | 1 | 5 | 93 | 10
COc1ccc2c3c([nH]c2c1)[C@H]1C[C@@H]2[C@H](C[C@@H](O)[C@H](OC)[C@H]2C(=O)O)CN1CC3 | / | / | 11 | / | /
COc1ccccc1Cn1c(=O)c2ccccc2n2c(Sc3ncnc4sccc34)nnc12 | 24 | 0 | 4 | 259*[fluorescence artefact?] | -7
CC(C)(C)c1cc(Br)c(O)c(CN(Cc2cc(C(C)(C)C)cc(Br)c2O)C2CCCCC2)c1 | / | / | 5 | / | /
O=C(CN1CCN(Cc2ccc(Cl)cc2)C1=O)NCCCN1CCN(c2ccc(F)cc2)CC1 | -4 | -5 | 6 | 277*[fluorescence artefact?] | 1
O=C(COC(=O)c1ccc(S(=O)(=O)N2CCOCC2)cc1)Nc1nc(-c2ccccc2)cs1 | 35 | 26 | 9 | 139 | -6
Cc1ccc(C)c2[nH]c(=O)c(C(c3nnnn3Cc3ccco3)N3CCc4ccccc4C3)cc12 (stereo not given) | 31 | 19 | 5 | 220*[fluorescence artefact?] | 2
C=C(C)CNCCN | / | / | -12 | / | /
CCS(=O)(=O)Nc1ccc(C(=O)CC2(O)C(=O)Nc3ccccc32)cc1 (stereo not given) | -4 | -3 | 0 | 219*[fluorescence artefact?] | 2
COc1cc2c(=O)n(Cc3ccco3)c(=O)n(CC(=O)c3ccc(Br)cc3)c2cc1OC | 48 | -22 | 1 | 124 | /
CCOC(=O)C1CCCN(C(=O)c2ccc(CS(=O)(=O)c3ccc(C)cc3)o2)C1 (stereo not given) | 55* | 36 | 12 | 66 | -7
Cc1cc(-c2cc(C)c(O)c(C(C)(C)C)c2)cc(C(C)(C)C)c1O | / | / | 63* | / | /
SMILES | ERb SRC1 inh | ERa coact inh | Smad3 inh | ERa coact pot | FAK inh
N=C(N)SCCN1CCCCC1 | / | / | 19 | / | /
Cc1cc(Cc2cc(C)c(N)cc2N)c(N)cc1N | / | / | 102* | / | /
Cc1nc2cc(-c3ccsc3-n3c(C)ccc3C)[nH]n2c(=O)c1Cl | 64* | 59* | -1 | 98 | -2
C[N+](C)(C)c1ncnc2c1ncn2[C@@H]1C[C@H](O)[C@@H](CO)O1 | / | / | 30 | / | /
CCC(=O)Nc1ccc(-c2nn3c(C)nnc3s2)cc1C | 6 | 1 | 6 | 101 | 0
N#C/C(=C\Nc1ccccn1)C(=O)C1CC1 | / | / | -17 | / | /
O=C(CSc1nc2c(sc3ccccc32)c(=O)n1Cc1ccco1)NCC1CCCO1 (stereo not given) | 39 | 12 | -59 | 279*[fluorescence artefact?] | 2
C/C(=N\Nc1ccc2ccccc2n1)c1ccccc1O | / | / | 9 | / | /
CCOC(=O)c1cccnc1SC(CC)C(=O)NCc1ccco1 (stereo not given) | -9 | -1 | 4 | 123 | -2
COCc1cc(=O)n2[nH]c(-c3ccsc3-n3c(C)ccc3C)cc2n1 | 42 | 31 | 7 | 41 | 1
Cc1ccc(NC(=O)Cn2nnc(C(=O)Nc3ccc(C)c(C)c3)c2N)cc1 | 26 | 70*[fluorescence artefact?] | -1 | 149 | -1
Cc1ccc(S(=O)(=O)OCC(=O)O)cc1 | / | / | 0 | / | /
CCOC(=O)COn1c(=O)c(=O)n(O)c2ccccc21 | 50*[fluorescence artefact?] | 36 | 11 | 74 | /
CCOC(=O)c1ccc(NC(=O)CSc2nnc(COc3ccccc3)n2C)cc1 | 8 | 13 | 9 | 178 | 0
Cc1ccc(S(=O)(=O)NCC(=O)OCC(=O)Nc2ncc(Cl)cc2Cl)cc1 | 42 | 57*[fluorescence artefact?] | 0 | 69 | 1

Bioassay records as filed in PubChem BioAssay.
